Source: the supplement of paper PMC11732987, “Enantioselective OTUD7B fragment discovery through chemoproteomics screening and high-throughput optimisation” (Communications Chemistry, 2025)
A number with no mark means an inactive call.

Experiments:
Assay in all cases: log2 ratio of Biotin-Ahx-Ub-VS probe labelling (fragment/DMSO); higher = less target engagement (more negative = stronger competition), active = hit call of the paper (q ≤ 0.05, log2 ratio ≤ -1)
Settings in all cases: compound concentration: 200 uM; treatment time: 3 h
OTUD6B = target: T1, OTUD6B (UniProt Q8N6M0)
T1 sequence (whole entry): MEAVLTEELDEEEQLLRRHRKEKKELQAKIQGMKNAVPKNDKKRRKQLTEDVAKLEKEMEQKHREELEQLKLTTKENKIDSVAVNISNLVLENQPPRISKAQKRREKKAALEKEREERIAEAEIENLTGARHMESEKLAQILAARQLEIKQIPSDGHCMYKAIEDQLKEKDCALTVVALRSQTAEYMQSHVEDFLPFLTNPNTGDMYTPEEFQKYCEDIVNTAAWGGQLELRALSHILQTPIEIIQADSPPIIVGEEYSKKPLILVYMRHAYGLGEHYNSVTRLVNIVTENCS
Summary of the method: (§1)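 Global-median-normalised Spectronaut label-free quantities were compared by unpaired t-test, and values are average log2 ratios of fragment over vehicle. Only proteins with ≥2 unique peptides were used. HEK293T lysate (495 µg per sample) was treated in triplicate with fragment at 200 µM or vehicle for 3 h and then with Biotin-Ahx-Ub-VS at 0.5 µM final for 1 h. Labelled DUBs were then NeutrAvidin-enriched, digested with LysC and trypsin, and run by diaPASEF LC-MS/MS.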

OTUD7B = target: T2, OTUD7B (UniProt Q6GQQ9)
T2 sequence (whole entry): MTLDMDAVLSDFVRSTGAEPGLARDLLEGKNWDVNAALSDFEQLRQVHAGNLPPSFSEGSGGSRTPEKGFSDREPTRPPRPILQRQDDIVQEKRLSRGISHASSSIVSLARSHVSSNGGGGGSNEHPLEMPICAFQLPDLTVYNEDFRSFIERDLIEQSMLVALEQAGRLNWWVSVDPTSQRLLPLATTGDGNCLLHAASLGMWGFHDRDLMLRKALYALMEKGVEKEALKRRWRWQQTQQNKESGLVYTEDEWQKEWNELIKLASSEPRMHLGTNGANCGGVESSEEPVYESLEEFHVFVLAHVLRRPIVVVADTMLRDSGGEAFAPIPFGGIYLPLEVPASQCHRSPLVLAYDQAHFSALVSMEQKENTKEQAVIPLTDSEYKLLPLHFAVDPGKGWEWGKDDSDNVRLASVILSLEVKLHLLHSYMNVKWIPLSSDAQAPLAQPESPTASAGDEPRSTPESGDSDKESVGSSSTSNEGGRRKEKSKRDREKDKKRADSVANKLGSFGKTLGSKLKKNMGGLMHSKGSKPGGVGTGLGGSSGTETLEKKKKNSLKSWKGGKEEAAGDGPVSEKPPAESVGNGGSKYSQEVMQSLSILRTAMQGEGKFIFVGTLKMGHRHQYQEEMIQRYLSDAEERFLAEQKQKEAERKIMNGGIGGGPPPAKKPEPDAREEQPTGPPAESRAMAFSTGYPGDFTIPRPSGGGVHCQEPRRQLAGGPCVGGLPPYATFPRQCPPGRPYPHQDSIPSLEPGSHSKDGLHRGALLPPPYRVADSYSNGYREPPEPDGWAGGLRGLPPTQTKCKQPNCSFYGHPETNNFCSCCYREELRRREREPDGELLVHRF
Summary of the method: as §1

PRPF8 = PRPF8 (UniProt Q6P2Q9)
Summary of the method: as §1

PSMD7 = target: T3, PSMD7 (UniProt P51665)
T3 sequence (whole entry): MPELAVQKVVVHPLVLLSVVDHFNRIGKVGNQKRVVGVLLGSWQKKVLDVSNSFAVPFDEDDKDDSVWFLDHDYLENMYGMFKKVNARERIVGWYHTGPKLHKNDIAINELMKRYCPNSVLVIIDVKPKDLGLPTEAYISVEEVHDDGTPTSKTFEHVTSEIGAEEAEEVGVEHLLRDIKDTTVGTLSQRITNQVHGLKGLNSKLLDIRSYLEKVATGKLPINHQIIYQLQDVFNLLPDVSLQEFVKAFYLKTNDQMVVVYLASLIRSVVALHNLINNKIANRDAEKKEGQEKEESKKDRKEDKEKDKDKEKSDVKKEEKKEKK
Summary of the method: as §1

UCHL1 = UCHL1 (UniProt P09936)
Chain of UCHL1 (P09936 whole entry, looked up): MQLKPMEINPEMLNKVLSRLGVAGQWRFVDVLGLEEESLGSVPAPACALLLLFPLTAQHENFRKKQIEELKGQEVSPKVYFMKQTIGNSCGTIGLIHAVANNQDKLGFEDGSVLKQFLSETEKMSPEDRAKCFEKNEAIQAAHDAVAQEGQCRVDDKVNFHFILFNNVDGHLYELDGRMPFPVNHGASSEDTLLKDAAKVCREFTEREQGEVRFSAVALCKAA
Summary of the method: as §1

UCHL3 = target: T4, UCHL3 (UniProt P15374)
T4 sequence (whole entry): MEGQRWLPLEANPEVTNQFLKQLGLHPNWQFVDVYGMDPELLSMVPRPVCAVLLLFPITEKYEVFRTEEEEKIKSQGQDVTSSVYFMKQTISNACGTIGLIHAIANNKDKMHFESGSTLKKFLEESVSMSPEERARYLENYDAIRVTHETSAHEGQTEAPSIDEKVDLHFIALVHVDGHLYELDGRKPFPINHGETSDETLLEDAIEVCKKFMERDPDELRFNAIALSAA
Summary of the method: as §1

UCHL5 = target: T5, UCHL5 (UniProt Q9Y5K5)
T5 sequence (whole entry): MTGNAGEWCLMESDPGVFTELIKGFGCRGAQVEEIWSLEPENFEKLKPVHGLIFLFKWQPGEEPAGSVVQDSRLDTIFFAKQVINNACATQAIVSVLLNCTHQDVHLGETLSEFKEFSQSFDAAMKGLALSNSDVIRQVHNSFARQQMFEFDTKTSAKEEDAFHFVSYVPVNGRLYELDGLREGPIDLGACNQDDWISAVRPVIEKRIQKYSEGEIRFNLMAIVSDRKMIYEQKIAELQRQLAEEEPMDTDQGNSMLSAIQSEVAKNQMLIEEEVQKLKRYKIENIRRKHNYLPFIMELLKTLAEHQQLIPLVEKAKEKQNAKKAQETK
Summary of the method: as §1

USP10 = USP10 (UniProt Q14694)
Chain of USP10 (Q14694 whole entry): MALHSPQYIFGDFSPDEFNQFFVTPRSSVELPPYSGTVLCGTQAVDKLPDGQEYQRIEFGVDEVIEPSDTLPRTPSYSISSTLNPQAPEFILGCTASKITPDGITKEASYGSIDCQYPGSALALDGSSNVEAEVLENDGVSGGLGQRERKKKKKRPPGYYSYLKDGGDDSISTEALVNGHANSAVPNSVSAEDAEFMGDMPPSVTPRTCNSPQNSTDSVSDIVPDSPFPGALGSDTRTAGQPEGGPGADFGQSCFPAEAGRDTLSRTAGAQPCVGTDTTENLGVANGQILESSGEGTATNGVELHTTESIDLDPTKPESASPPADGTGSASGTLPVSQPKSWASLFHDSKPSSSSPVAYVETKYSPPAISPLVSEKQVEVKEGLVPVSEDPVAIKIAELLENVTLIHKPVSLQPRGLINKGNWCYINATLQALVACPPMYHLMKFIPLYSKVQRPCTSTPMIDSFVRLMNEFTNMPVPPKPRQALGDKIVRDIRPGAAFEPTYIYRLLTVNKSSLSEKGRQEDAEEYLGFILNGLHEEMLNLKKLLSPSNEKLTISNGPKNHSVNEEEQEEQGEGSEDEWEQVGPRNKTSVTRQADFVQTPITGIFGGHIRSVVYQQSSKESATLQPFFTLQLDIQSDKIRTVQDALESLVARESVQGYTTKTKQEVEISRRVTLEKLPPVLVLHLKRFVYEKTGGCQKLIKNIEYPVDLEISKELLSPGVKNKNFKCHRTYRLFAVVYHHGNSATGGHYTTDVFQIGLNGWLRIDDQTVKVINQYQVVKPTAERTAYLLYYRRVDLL
Summary of the method: as §1

USP15 = target: T6, USP15 (UniProt Q9Y4E8)
T6 sequence (whole entry): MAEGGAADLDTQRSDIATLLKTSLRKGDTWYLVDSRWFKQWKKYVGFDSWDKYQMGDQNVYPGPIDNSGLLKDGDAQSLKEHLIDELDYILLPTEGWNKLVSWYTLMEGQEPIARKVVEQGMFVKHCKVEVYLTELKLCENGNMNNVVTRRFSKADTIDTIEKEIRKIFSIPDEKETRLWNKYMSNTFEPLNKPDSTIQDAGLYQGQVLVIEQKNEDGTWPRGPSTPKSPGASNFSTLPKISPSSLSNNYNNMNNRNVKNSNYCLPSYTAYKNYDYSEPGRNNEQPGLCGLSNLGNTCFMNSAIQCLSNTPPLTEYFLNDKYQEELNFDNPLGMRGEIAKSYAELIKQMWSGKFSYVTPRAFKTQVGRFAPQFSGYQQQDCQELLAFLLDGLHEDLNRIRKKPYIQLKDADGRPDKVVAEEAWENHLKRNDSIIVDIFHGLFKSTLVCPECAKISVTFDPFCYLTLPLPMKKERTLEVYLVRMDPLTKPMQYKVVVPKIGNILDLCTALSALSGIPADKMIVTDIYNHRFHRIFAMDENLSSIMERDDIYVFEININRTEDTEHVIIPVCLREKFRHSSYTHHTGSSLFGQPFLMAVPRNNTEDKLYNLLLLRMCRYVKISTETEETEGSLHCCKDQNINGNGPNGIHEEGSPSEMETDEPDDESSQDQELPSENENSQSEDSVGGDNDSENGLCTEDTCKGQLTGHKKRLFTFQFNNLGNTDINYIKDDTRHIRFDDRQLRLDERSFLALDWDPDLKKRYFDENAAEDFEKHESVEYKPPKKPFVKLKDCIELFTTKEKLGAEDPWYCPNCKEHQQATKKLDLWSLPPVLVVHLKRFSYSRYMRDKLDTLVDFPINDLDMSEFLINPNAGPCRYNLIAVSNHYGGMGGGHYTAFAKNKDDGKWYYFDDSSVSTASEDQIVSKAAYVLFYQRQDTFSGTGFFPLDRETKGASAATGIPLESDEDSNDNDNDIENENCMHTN
Summary of the method: as §1

USP16 = USP16 (UniProt Q9Y5T5)
Chain of USP16 (Q9Y5T5 whole entry, looked up): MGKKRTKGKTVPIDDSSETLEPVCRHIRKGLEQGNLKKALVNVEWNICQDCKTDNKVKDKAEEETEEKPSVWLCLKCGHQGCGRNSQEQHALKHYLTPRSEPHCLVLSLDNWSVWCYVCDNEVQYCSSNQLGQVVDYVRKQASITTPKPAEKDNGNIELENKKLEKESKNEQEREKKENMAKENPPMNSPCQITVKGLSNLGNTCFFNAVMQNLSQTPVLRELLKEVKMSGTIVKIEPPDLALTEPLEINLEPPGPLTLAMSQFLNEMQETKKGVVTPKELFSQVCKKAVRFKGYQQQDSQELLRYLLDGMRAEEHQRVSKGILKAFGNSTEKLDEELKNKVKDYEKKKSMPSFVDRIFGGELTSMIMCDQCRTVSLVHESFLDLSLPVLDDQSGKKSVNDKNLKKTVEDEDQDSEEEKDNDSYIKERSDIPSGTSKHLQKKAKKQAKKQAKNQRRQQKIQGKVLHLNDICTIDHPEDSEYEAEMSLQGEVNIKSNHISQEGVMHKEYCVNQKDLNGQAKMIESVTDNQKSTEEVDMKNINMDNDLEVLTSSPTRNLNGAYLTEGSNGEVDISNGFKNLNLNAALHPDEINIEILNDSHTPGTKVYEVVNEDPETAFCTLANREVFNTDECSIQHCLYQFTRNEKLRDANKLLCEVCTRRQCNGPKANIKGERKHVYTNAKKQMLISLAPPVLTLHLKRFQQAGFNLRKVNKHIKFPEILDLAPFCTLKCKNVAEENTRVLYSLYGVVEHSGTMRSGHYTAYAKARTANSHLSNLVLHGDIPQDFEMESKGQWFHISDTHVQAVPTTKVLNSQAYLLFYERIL
Summary of the method: as §1

Compound: Cl.O=C(CCl)N1CCCC(c2ncc[nH]2)C1 (stereo not given)
- log2 ratio of Biotin-Ahx-Ub-VS probe labelling (OTUD6B): -0.0792
- log2 ratio of Biotin-Ahx-Ub-VS probe labelling (OTUD7B): -0.245
- log2 ratio of Biotin-Ahx-Ub-VS probe labelling (PRPF8): -0.138
- log2 ratio of Biotin-Ahx-Ub-VS probe labelling (PSMD7): -0.217
- log2 ratio of Biotin-Ahx-Ub-VS probe labelling (UCHL1): -1.49 (active)
- log2 ratio of Biotin-Ahx-Ub-VS probe labelling (UCHL3): 0.271
- log2 ratio of Biotin-Ahx-Ub-VS probe labelling (UCHL5): -0.164
- log2 ratio of Biotin-Ahx-Ub-VS probe labelling (USP10): -0.028
- log2 ratio of Biotin-Ahx-Ub-VS probe labelling (USP15): -0.0525
- log2 ratio of Biotin-Ahx-Ub-VS probe labelling (USP16): -0.216
